# About 1,000 (43%) of roughly 2,300 compounds were called active. So high a share suggests a set chosen from earlier hits. The list shows a part of the results. Entries with a potency or affinity are not part of this list. A number with no mark means an inactive call. How the calls were made is not given here.
# Assay: PhoP regulon inhibitor project modified counter assay, GFP fluorescence readout, dose response (AID 1985)
# Settings: S. Typhi, 4 h; series mostly up to 150 µM; inhibition: at the top concentration
row,Compound,inhibition
1,O=C1N/C(=C/c2ccc(N3CCOCC3)cc2)C(=O)N1Cc1ccc(F)cc1,-4.52%
2,CCOC(=O)c1c(CSC(=N)N)n(C)c2cc(Br)c(OC(C)=O)cc12,-19%
3,CCOC(=O)Cc1[nH]nc2c1C(c1ccoc1)C(C#N)=C(N)O2 (stereo unspecified),24.6%
4,NC1=NC[C@H](Cc2ccc(O)cc2)N1CCc1cccc2ccccc12,-33.5%
5,COc1ccc(C(=O)Oc2cc(C(=S)N3CCOCC3)ccc2OC)cc1,-4.19%
6,COc1cc2c(cc1OC)CN(C(=O)CCCN1C(=O)c3ccccc3C1=O)CC2,11%
7,CC(C)(C)n1nc2c(c1NC(=O)c1ccccc1)CS(=O)(=O)C2,-6.62%
8,Cc1cc(C)c[n+](CC(=O)c2ccc(NC(=O)c3ccccc3)cc2)c1,15%
9,Cc1ccc(C)c(OCC(=O)Nc2cccc(C(=O)O)c2)c1C,26.7%
10,Cc1c(-c2ccccc2)[n+](=O)c2c(n1[O-])CCCC2,7.37%
11,Cn1c(CCN2CCN(c3ccccn3)CC2)nc2cc(NC(=O)COc3ccccc3)ccc21,16.1%
12,O=c1c2ccccc2nc2n1CCc1c-2[nH]c2ccccc12,-12.2%
13,COc1cc(/C=C(/C#N)C(=O)Nc2ccccc2)c(Br)cc1OCc1ccc(C(=O)O)cc1,-2.34%
14,CCC(=O)N1CCc2cc(S(=O)(=O)NCCCN3CCN(Cc4ccccc4)CC3)ccc21,-4.18%
15,CCNC(=S)Nc1cc(-c2ccc(Cl)cc2)[nH]n1,-1.85%
16,CCn1nnnc1SCC(=O)c1cc(Cl)ccc1OC,4.28%
17,CC1CCC(C(C)C)C(OC(=O)C[n+]2cc(-c3ccc(Cl)cc3)n3c2CCC3)C1 (stereo unspecified),35.1%
18,CC1CCC(C(C)C)C(OC(=O)Cn2c(-c3ccc(Br)cc3)[n+](C)c3ccccc32)C1 (stereo unspecified),-18.7%
19,COc1ccc(OC)c(C(=O)c2ccc(C(=O)O)cc2)c1,13.8%

row,Compound,inhibition
1,Cc1ccc(NC2=C(Cl)C(=O)OC2OC(=O)c2ccco2)c(C)c1 (stereo unspecified),1.58%
2,COC(=O)c1cn(C(=O)c2ccco2)c2ccccc12,-16%
3,COC(=O)c1ccc(OC(=O)c2cccnc2)cc1,14%
4,COc1ccc(N(C(=O)c2cccnc2)S(=O)(=O)c2cccc([N+](=O)[O-])c2)cc1,-6.79%
5,CCN(C1CCCCC1)S(=O)(=O)c1ccc(OC)c(C)c1,10.8%
6,CSC1=NC2(C)CCCCC2C12C=CC(=O)C=C2 (stereo unspecified),-12.5%
7,Cc1cc(NC(=O)CSc2nnc(-c3cccnc3)n2N)no1,16.5%
8,COc1ccc(C(=O)CSc2nnc(-c3cnccn3)n2Cc2ccco2)cc1,-8.62%
9,Cc1cc(C)c(CSc2ncnc3nc[nH]c23)c(C)c1,-13.6%
10,Cc1nc2ccc(NC(=O)c3cccc(C(F)(F)F)c3)cc2o1,-0.54%
11,N#CC(C(=O)C12CC3CC(CC(C3)C1)C2)c1nc2ccccc2[nH]1 (stereo unspecified),-23.9%
12,Cc1nn(-c2nc3ccccc3[nH]2)c(N)c1-c1ccccc1,5.82%
13,c1ccc(N2CCN(c3nc4ccccc4[nH]3)CC2)nc1,23.3% [at 75 µM]
14,CC(=O)c1ccc(NC(=S)NC(NC(=O)c2ccco2)C(Cl)(Cl)Cl)cc1 (stereo unspecified),26.9%
15,Cn1cnc2cc(NC(=O)c3cccs3)ccc21,25.2%
16,O=C(Nc1ccc2c(c1)nc1n2CCN(Cc2ccccc2)C1)c1cccs1,-10.1%
17,COc1ccc(NC(=O)Cn2c(=O)oc3cc(S(=O)(=O)N4CCCC4)ccc32)c(OC)c1,-6.13%
18,COc1cc(CNC(=O)CCC(=O)N2C[C@H]3C[C@H](C2)c2cccc(=O)n2C3)cc(OC)c1OC,-15.7%
19,Cc1ccc(/C=N/NC(=O)CSc2nc3ccccc3n2C)s1,7.39%

row,Compound,inhibition
1,CC(C)c1ccc(NC(=O)CSc2nnc(-c3ccccn3)n2C)cc1,1.9%
2,COc1ccccc1C(=O)NNC1=C(C(=O)C(F)(F)F)CCC1,22%
3,COc1nc(N(C#N)CC(N)=O)nc(N2CCCC2)n1,-14.6%
4,CC1CCN(CC(CS(=O)(=O)c2ccc([N+](=O)[O-])cc2)N2CCC(C)CC2)CC1 (stereo unspecified),-27.2%
5,O=c1c2cnn(-c3ccccc3)c2ncn1CCc1ccccc1,16.9%
6,COc1cccc(-c2nc(CS(=O)CC(=O)NCCCOC(C)C)c(C)o2)c1 (stereo unspecified),-17.2%
7,Cc1ccsc1/C=N/NC(=O)c1ccncc1,3.21%
8,O=C(N/N=C/c1ccc(N2CCCC2)c([N+](=O)[O-])c1)c1cccnc1,19.8%
9,Cc1cc(C)n(-c2nc3ccccc3nc2N2CCN(C(=O)c3ccc(F)cc3)CC2)n1,-26.8%
10,CSc1nnc(-c2cccc(NC(=S)NN)c2)o1,-45.2%
11,Cc1cccc(-n2ccnc2CN2CCN(C3CCCC3)C(CCO)C2)c1 (stereo unspecified),5.03%
12,O=C(c1ccccc1F)N1C(=O)c2cccc3cccc1c23,1.1%
13,C[N+](C)(CCCCCC[N+](C)(C)CCCN1C(=O)c2cccc3cccc(c23)C1=O)CCCN1C(=O)c2cccc3cccc(c23)C1=O,15.2%
14,Cc1ccc(-c2[nH]ncc2/C=N/n2c(C)nc3ccccc3c2=O)cc1,24.4%
15,Cc1ccc(/C=N/n2c(C)nc3ccccc3c2=O)s1,-5.95%
16,CCc1ccccc1NC(=O)c1onc(C)c1Cl,-34.5%
17,Cc1onc(-c2ccccc2Cl)c1C(=O)NNC(=O)C1CCN(Cc2ccccc2)CC1,-13.4%
18,CCCN(CCC)CCNC(=O)C1CCN(Cc2nc(-c3ccc(Cl)cc3)oc2C)CC1,29.4%

# — PubChem BioAssay AID1985 (Southern Research Specialized Biocontainment Screening …, 2009)
